Tested on: Vero E6 infected with SARS-CoV-2
Assay: inhibition of SARS-CoV-2 cytopathic effect; higher = more antiviral protection, active = above 15
Conditions: 48 h

Measured: inhibition of SARS-CoV-2 cytopathic effect

O=C(O)COc1cccc(-c2ocnc2-c2nc(-c3ccccc3)c(-c3ccccc3)o2)c1
inactive: 1 nM -0.58% | 8.33 nM 0.52% | 100 nM 0.7% | 833.33 nM 0% | 10000 nM 3.01%

CCOC(=O)[C@H]1O[C@@H]1C(=O)N[C@@H](CC(C)C)C(=O)NCCC(C)C [aloxistatin]
inactive: 1 nM 0.43% | 8.33 nM -1.01% | 100 nM 0.39% | 833.33 nM -0.54% | 10000 nM 11.2%

CC(C)=CCC[C@](C)(O)[C@@H]1CC=C(C)CC1 [levomenol]
inactive: 1 nM 0.81% | 8.33 nM 4.97% | 100 nM 5.57% | 833.33 nM 3.97% | 10000 nM 0.76%

Clc1cccc(Cl)c1NC1=NCCN1 [clonidine]
inactive: 1 nM -0.43% | 8.33 nM -2.8% | 100 nM -3.01% | 833.33 nM 0.52% | 10000 nM -5.58%

N[C@@H](CCC(=O)N[C@@H](CSN=O)C(=O)NCC(=O)O)C(=O)O [S-nitrosoglutathione]
inactive: 1 nM 0.29% | 8.33 nM 0.8% | 100 nM -1.28% | 833.33 nM -3.1% | 10000 nM -0.66%

COC(=O)c1cc(OC)c2c(c1-c1c(C(=O)OC)cc(OC)c3c1OCO3)OCO2 [bifendate]
inactive: 1 nM 1.14% | 8.33 nM 2.56% | 100 nM 3.5% | 833.33 nM 1.43% | 10000 nM 1.73%

C[C@H](N)Cn1ccc2cc(F)c(Cl)cc21
inactive: 1 nM 1.25% | 8.33 nM 4.09% | 100 nM 1.91% | 833.33 nM -2.16% | 10000 nM -0.64%

OC[C@H]1O[C@@H](O[C@@H]2[C@@H](CO)OC(O)(CO)[C@H]2O)[C@H](O)[C@@H](O)[C@H]1O (mixture of isomers) [lactulose]
inactive: 1 nM 1.11% | 8.33 nM 0.23% | 100 nM -0.45% | 833.33 nM -1.79% | 10000 nM 1.61%

CC1(C)CN(C(=O)c2ccc(-c3cccc4nc(NC(=O)C5CC5)nn34)cc2)C1 [solcitinib]
inactive: 1 nM 0.35% | 8.33 nM 1.82% | 100 nM 2.28% | 833.33 nM 4.05% | 10000 nM 4.4%

COc1cc2nc(C3CC3)nc(N3CCN(c4ccccc4OC)CC3)c2cc1OC
inactive: 1 nM -1.86% | 8.33 nM -1.01% | 100 nM -1.01% | 833.33 nM 1.94% | 10000 nM -4.17%

Nc1nc(-c2ccc(Cl)c(Cl)c2)c(-c2ccncc2)s1
inactive: 1 nM -1.24% | 8.33 nM 1.18% | 100 nM -2.7% | 833.33 nM -2.03% | 10000 nM -0.28%

O=C(Nc1ccc(S(=O)(=O)Nc2nccs2)cc1)C(c1ccccc1)c1ccccc1
inactive: 1 nM -0.78% | 8.33 nM 3.67% | 100 nM 2.47% | 833.33 nM 2.29% | 10000 nM -2.52%

C[C@H](NCc1ccc(OCc2ccccc2F)cc1)C(N)=O [priralfinamide]
inactive: 1 nM -0.13% | 8.33 nM 7.24% | 100 nM 6.27% | 833.33 nM 0.58% | 10000 nM -1.48%

O=C1Nc2ccc(Cl)cc2[C@@](C#CC2CC2)(C(F)(F)F)O1 [efavirenz]
inactive: 1 nM -5.64% | 8.33 nM -1.07% | 100 nM 0% | 833.33 nM -0.49% | 10000 nM -1.92%

COCCCOc1cc(C[C@@H](C[C@H](N)[C@@H](O)C[C@H](C(=O)NCC(C)(C)C(N)=O)C(C)C)C(C)C)ccc1OC [aliskiren-hemifumarate]
inactive: 1 nM 0.8% | 8.33 nM -0.18% | 100 nM -1.58% | 833.33 nM -0.63% | 10000 nM -0.23%

O=C(CO)[C@@H](O)[C@@H](O)[C@H](O)CO [tagatose]
inactive: 1 nM -1.77% | 8.33 nM -0.71% | 100 nM -0.15% | 833.33 nM -0.41% | 10000 nM 0.74%

C[C@@H]1CN(Cc2ccc(F)cc2)CCN1C(=O)COc1ccc(Cl)cc1NC(N)=O
inactive: 1 nM -1.77% | 8.33 nM -0.1% | 100 nM -2% | 833.33 nM -1.98% | 10000 nM -1.75%

COC1=C(OC)C(=O)C(CCCCCCCCCCO)=C(C)C1=O [idebenone]
inactive: 1 nM -0.23% | 8.33 nM -3.04% | 100 nM -0.1% | 833.33 nM 0.64% | 10000 nM 0.26%
